Drawing on PubChem BioAssay (Tox21), this text covers Potency and activity change, negative = inhibition for 40 compounds.

The structures appear in SMILES notation. Results filed as inconclusive are left out. Where a call stands in place of a potency, no number is given. Calls of active or inactive are those of the source. Calls come from the whole dose curve; as a rule, active = well fitted inhibition curve with a large enough effect in the signal ratio in the repeat runs, with a control signal flat; inconclusive = weak or mixed curves, or effect the other way; inactive = flat fitted curve, though single readings scatter; the % refers to the signal ratio.
Potency is the fitted concentration of half-maximal effect.

Sequence of D(2) dopamine receptor (Homo sapiens) (P14416 whole entry, looked up): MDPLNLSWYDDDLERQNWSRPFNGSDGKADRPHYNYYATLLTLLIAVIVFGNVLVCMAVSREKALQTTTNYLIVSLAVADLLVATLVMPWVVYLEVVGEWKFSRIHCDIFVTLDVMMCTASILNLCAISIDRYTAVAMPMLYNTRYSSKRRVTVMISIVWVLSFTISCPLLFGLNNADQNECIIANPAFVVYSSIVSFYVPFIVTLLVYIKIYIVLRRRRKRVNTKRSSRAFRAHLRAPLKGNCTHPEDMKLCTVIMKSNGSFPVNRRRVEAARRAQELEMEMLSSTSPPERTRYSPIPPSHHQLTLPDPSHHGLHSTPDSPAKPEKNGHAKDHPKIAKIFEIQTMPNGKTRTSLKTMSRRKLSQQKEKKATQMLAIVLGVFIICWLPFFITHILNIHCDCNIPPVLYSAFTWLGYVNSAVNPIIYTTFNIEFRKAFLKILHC

The target in this test is D(2) dopamine receptor (Homo sapiens) (UniProt P14416). Nature of the test: Dopamine D2 receptor (DRD2) small molecule antagonists, cell-based qHTS assay (AID 1963595). Conditions: HEK293-DRD2 cAMP HTRF antagonist mode; series mostly up to 92.4 µM. The source says:
National Center for Advancing Translational Sciences [NCATS]
Division of Preclinical Innovation [DPI]
U.S. Environmental Protection Agency [EPA]
National Institutes of Environmental Health Sciences [NIEHS]
National Toxicology Program [NTP]
U.S. Food and Drug Administration [FDA]
DRD2 is the D2 subtype of the dopamine receptor, which is coupled to Gi subtype of G protein-coupled receptor. This G protein-coupled receptor inhibits adenylyl cyclase activity. The DRD2-HEK293 cell line stably expressing D2 dopamine receptor can be used for screening agonists and antagonists of interactions between D2 and its ligands. The Hek293-DRD2 cAMP assay is based on HTRF technology. It measures changes of cAMP accumulation in response to Gi coupled GPCR activation or inhibition.
Tox21 Assay Protocol Summary:
DRD2-Hek293 cells were dispensed at 600 cells/3uL/well in 1536-well white plates using a Multidrop Dispenser. After the assay plates were incubated at a 37 C/5% CO2 incubator for 24 h, 1 uL of Ro20-1724 at final concentration of 0.1 mM was transferred to the assay plate by a Flying Reagent Dispenser. Following Ro20-1724 addition, 23 nL of compound dissolved in DMSO, positive controls or DMSO only was added to the assay plates via Wako pintool station. The assay plates were incubated at room temperature for 10 min. Next, 1 uL of mixture of NKH477 (final concentration at 200 nM) and quinpirole (final concentration at 12 nM) was added into the plates. After the assay plates were incubated at room temperature for an additional 30 min, 2.5 ul/well of cAMP-d2 and 2.5 ul/well of anti-cAMP-cryptate were added respectively into the assay plates using a Flying Reagent Dispenser. The plates were incubated at room temperature for 1 h. The fluorescence intensity in the plates was measured at 340 nm excitation and 665 & 620 nm emission by an Envision plate reader.
In general terms: Quantitative high-throughput screening tests each substance at several concentrations.
As to `CCCCCC=CCC=CCCCCCCCC(=O)OCC`, the Potency entry was “inactive”.

For `Nc1ccc(/C=C/c2ccc(N)cc2S(=O)(=O)O)c(S(=O)(=O)O)c1`, the activity change, negative = inhibition is 6.36% [at 0.348 µM] (inactive).

With `CCOC(=O)CC(O)(CC(=O)OCC)C(=O)OCC`, the Potency result is “inactive”.

Take `Cn1cnc2c(=O)[nH]c(N)nc21`: the Potency entry is “inactive”.

As for `Oc1ccc(C2(c3ccc(O)c(C4CCCCC4)c3)CCCCC2)cc1C1CCCCC1`, the Potency entry is “inactive”.

Consider `COc1cccc(N(C)C(=S)Oc2ccc3c(c2)CCCC3)n1`, for which the Potency result was “inactive”.

Turning to `OC1CCCCC1c1ccccc1` (stereo not given), the Potency entry was “inactive”.

Consider `Cc1ccccc1N=C(N)Nc1ccccc1C`, for which the Potency result was “inactive”.

Take `O=C(NO)c1ccccc1`: the Potency entry was “inactive”.

On to `CC(C)(C)CC(C)(C)c1ccc(OCCO)cc1`, for which the Potency entry is “inactive”.

`C=C(C)C(=O)OCCCCCCCCCC`: the Potency result was “inactive”.

Consider `CCc1ncc(C)[nH]1`, for which the Potency result was “inactive”.

As to `Cc1c[nH]c(=O)[nH]c1=O`, the Potency entry was “inactive”.

In the case of `NCCN1CCOCC1`, the Potency entry was “inactive”.

As for `Cc1nc(-c2ccccn2)ncc1C(=O)Nn1cc(C)c2cc(F)ccc21`, the Potency result was “inactive”.

As to `CC1(CO)CN(c2ccccc2)NC1=O` (stereo not given), the Potency result is “inactive”.

For `Cc1c2ccccc2c(C)c2c1ccc1ccccc12`, the Potency result was “inactive”.

In the case of `c1ccc(OCc2ccc(CCCN3CCOCC3)cc2)cc1`, the Potency result is “inactive”.

Take `CN(C/C=C/c1ccccc1)Cc1cccc2ccccc12`: the Potency is 6.68 µM (active).

Consider `Clc1ccccc1CN1CCc2sccc2C1`, for which the Potency entry is “inactive”.

Turning to `CCCCCCCCNC`, the Potency entry was “inactive”.

For the compound `C=CC(=O)[O-].C=CC(=O)[O-].[Zn+2]`, the Potency result was “inactive”.

In the case of `O=C(c1ccccc1)C1CCC1`, the Potency result was “inactive”.

`Cc1ccccc1S`: the Potency entry is “inactive”.

Turning to `C[C@@H](O[C@H]1OCCN(Cc2n[nH]c(=O)[nH]2)[C@H]1c1ccc(F)cc1)c1cc(C(F)(F)F)cc(C(F)(F)F)c1`, the Potency entry was “inactive”.

Regarding `O=C(N[C@H](CO)[C@H](O)c1ccc([N+](=O)[O-])cc1)C(Cl)Cl`, the Potency result was “inactive”.

With `CCOc1ccc(NC(=O)CC(C)=O)cc1`, the Potency entry was “inactive”.

Take `CC(=O)Oc1ccc(C(=C2CCCCC2)c2ccc(OC(C)=O)cc2)cc1`: the Potency entry is “inactive”.

Take `CC(C)c1c(C(=O)Nc2ccccc2)c(-c2ccccc2)c(-c2ccc(F)cc2)n1CC[C@@H](O)C[C@@H](O)CC(=O)O`: the Potency entry was “inactive”.

Turning to `CCCCOC(=O)CCCCC(=O)OCCCC`, the Potency result was “inactive”.

With `Cc1ccc(C(C)OC(=O)C2(C)CCC(C(=O)O)C2(C)C)cc1` (stereo not given), the Potency result is “inactive”.

As for `N#CCCOCCOCCC#N`, the Potency entry is “inactive”.

For `O=C(O)C(=O)Cc1ccccc1`, the Potency entry is “inactive”.

Consider `CO[Si](C)(OC)OC`, for which the Potency result is “inactive”.

Regarding `CN(C)c1ccc(C2(c3ccc(N(C)C)cc3)OC(=O)c3cc(N(C)C)ccc32)cc1`, the Potency entry is “inactive”.

In the case of `CN(CCCN1c2ccccc2CCc2ccccc21)CC(=O)c1ccc(Cl)cc1`, the Potency result was “inactive”.

Consider `COC(=O)NCCC[Si](OC)(OC)OC`, for which the Potency entry was “inactive”.

On to `C=C(C)c1cccc(C(=C)C)c1`, for which the Potency entry was “inactive”.

With `CN(C)C(=O)NC1(c2ccccc2)CCN(CCC[C@]2(c3ccc(Cl)c(Cl)c3)CCCN(C(=O)c3ccccc3)C2)CC1`, the activity change, negative = inhibition is 3.81% [at 18.9 µM] (inactive).

In the case of `CC(O)(c1ccc(Cl)cc1)c1ccc(Cl)cc1`, the Potency entry is “inactive”.
